# In PubChem BioAssay (NCI):
# The panel holds about 83,000 compounds, 20% with a hit somewhere; the sample as a whole holds those more often.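 Treatment: one concentration, 48 hours, 96-well format. Scoring: percent growth, with anything below 10 considered active.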 A number with no mark means an inactive call. Activity calls are given as the source filed them.
# Tested on: SR leukemia
# Test: NCI-60 one-dose screen, 48 h (100 = growth as untreated, 0 = no growth, -100 = all killed)
# Settings: 10 µM unless noted
row,Structure (SMILES),growth
1,N#CC1=C(c2cccs2)Nc2c(c(-c3ccccc3)nn2-c2ccccc2)C12C(=O)Nc1ccccc12 (stereo not drawn),1.46% (active)
2,O=C1CC(c2ccc(I)cc2)OC2C=Cc3ccccc3C12 (stereo not drawn),88.9%
3,COc1ccc2c(c1)N=c1c-2cc2c(O)[nH]c(=S)n2c1=O,21.7%
4,Cc1cc(N=C(N)c2ccccc2)ccc1OCCCCCCCCn1ccnc1,0.698% (active)
5,CS(=O)(=O)Nc1cc(-c2ccc3ncnc(N4CCc5cc(F)c(Cl)cc54)c3c2)cnc1Cl,-31.9% (active)
6,COc1cc(NC(=O)C(C)C)ccc1C(=O)NC(=S)Nc1ccc(S(N)(=O)=O)cc1,111%
7,COc1cccc(/C=C/c2nc3ccccc3c(=O)n2CC(=O)Nc2ccccc2)c1,90%
8,COC(=O)c1c(C(=O)OC)c2ccc3c4ccccc4ccc3n2c1C(=O)OC,94.6%
9,CCCCCCCCc1cccc(CC(=O)Nc2ccc(C)cc2C(=O)O)c1,31.1% [25 µM]
10,O=C(c1cc2cc(OCCCN3CCC3)ccc2[nH]1)N1C[C@@H](CCl)c2c1cc(OCc1ccccc1)c1ccccc21,-9.25% (active)
11,COc1ccc(NC2=C(I)C(=O)C(C)=C(C)C2=O)cc1,12.3%
12,CC[C@]12C=CCN3CC[C@@]4(c5ccc(OC)cc5N(C)[C@H]4[C@@](O)(C(=O)OC)[C@@H]1OC(=O)CCCC[P+](c1ccc(F)cc1)(c1ccc(F)cc1)c1ccc(F)cc1)[C@@H]32,28.8%
13,FC(F)(F)c1cc2c(Cl)ncnc2n1CCN1CCCCC1,-50.9% (active)
